# In PubChem BioAssay (EPA / NIEHS):
# Records with an inconclusive call do not appear. Active and inactive are the calls of the source. Rule for the calls: active = hit-call score of the fitted dose curve at least 0.9, where 1 is the maximum; inconclusive = response in the unintended direction; inactive = score below 0.9.
# Key:
# NCBI gene 100848466 = test: NVS_NR_bPR: NovaScreen (NVS) Nuclear Receptor Binding Assay for bovine Progextron Receptor (PR) (AID 2283343);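 for AC50: actives lower bound radioligand signal below DMSO meaning displacement of the label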
# How it was run: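 Scintillation counts of bound radioligand were read 18 hours after chemical addition to membranes extracted from bovine uterus. Displacement was scored as loss of signal relative to DMSO controls. Screening began at 25 uM in duplicate.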
# [1] = molecular target: human Constitutive Androstane Receptor (CAR), NR1I3 (gene 9970) (UniProt Q14994); test: NVS_NR_hCAR_Antagonist: NovaScreen (NVS) Nuclear Receptor Binding Assay for human Constitutive Androstane Receptor Antagonism (CAR) (AID 2283344)
# How it was run: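 Single 25 uM duplicate primary screen, with concentration-series follow-up on actives. Cell-free binding format run in antagonist mode, TR-FRET signal taken 1 h post-dose; activity is signal loss relative to DMSO.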
# [2] = molecular target: chimpanzee Androgen Receptor (AR), AR (gene 747460) (UniProt O97775); test: NVS_NR_cAR: NovaScreen (NVS) Nuclear Receptor Binding Assay for chimpanzee Androgen Receptor (AR) (AID 2283346);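 note: radioligand displacement from AR measured by scintillation counting in a cell-free assay; a loss of bound radioligand signal versus DMSO counts as binding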
# How it was run: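 Radioligand binding to chimpanzee AR expressed in Sf9/Sf21 cells, cell-free, measured 72 h after dosing by lysate-based scintillation counting. Loss of signal vs DMSO; initial duplicate screen at 25 uM, actives retested in concentration series.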
# [3] = test system: guinea pig Histamine Receptor (H2), gene 100729734; test: NVS_GPCR_gH2: NovaScreen (NVS) G Protein-Coupled Receptor Assay for guinea pig Histamine Receptor (H2) (AID 2283342)
# How it was run: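 Guinea pig striatal membrane preparation with specific radioligand; bound counts measured by filtration and scintillation 1 h post-dosing, DMSO as baseline. Chemicals passing a 25 uM duplicate screen were titrated to a 50 uM maximum.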
# [4] = molecular target: bovine Estrogen Receptor (ER), ESR1 (gene 407238) (UniProt P49884); test: NVS_NR_bER: NovaScreen (NVS) Nuclear Receptor Binding Assay for bovine Estrogen Receptor (ER) (AID 2283345);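 note: actives lower the bound radioligand count which means they displace the ER ligand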
# How it was run: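 Cell-free radioligand binding with receptor from bovine uterine membranes, read by scintillation counting 18 h after dosing. Loss of specific binding was scored against DMSO; primary screen at 25 uM in duplicate, actives then run as concentration series.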
# [5] = molecular target: Estrogen receptor (Homo sapiens) (UniProt P03372); test: OT_ER_ERaERa_1440: Odyssey Thera (OT) 24-hour HEK293T Protein-Complementation Assay for Estrogen Receptor-alpha/-alpha Homodimer (AID 2283349);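 note: hits raise fluorescence above DMSO for agonists and antagonists alike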
# How it was run: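 Cells (HEK293T) carrying the fragment-tagged ERα LBD (aa 310-547) pair are treated with chemical for 24 hours. Nuclear and/or cytoplasmic fluorescence is then quantified on a laser scanning cytometer. Activity is scored as signal gain against DMSO.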
# [6] = molecular target: Estrogen receptor (Homo sapiens) (UniProt P03372); test: NVS_NR_hER: NovaScreen (NVS) Nuclear Receptor Binding Assay for human Estrogen Receptor (ER) (AID 2283348)
# How it was run: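 MCF7-derived receptor extract, radiolabelled ligand, competitive displacement. Read: scintillation counts at 18 h. DMSO = negative control/baseline. Primary 25 uM duplicate; follow-up concentration–response.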
# [7] = molecular target: Bile acid receptor (Homo sapiens) (UniProt Q96RI1); test: NVS_NR_hFXR_Antagonist: NovaScreen (NVS) Nuclear Receptor Binding Assay for human Farnesoid X Receptor Antagonism (FXR) (AID 2283350)
# How it was run: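 Antagonist-format time-resolved FRET binding assay with extracted human receptor protein, read 1 hour after compound addition. Compounds first screened at 25 uM in duplicate, then actives tested in concentration series, with loss of signal relative to DMSO.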
# [8] = molecular target: rat Glutamate, MK-801 Agonist Site (GluNMDA_MK801), Grin1 (gene 24408) (UniProt P35439); test: NVS_LGIC_rGluNMDA_MK801_Agonist: NovaScreen (NVS) Ligand-Gated Ion Channel Assay for rat Glutamate, MK-801 Agonist Site (GluNMDA_MK801) (AID 2283340)
# How it was run: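 Rat forebrain membrane preparation; MK-801-site radioligand binding read by filtration and scintillation after 1.5 h. Single-point 25 uM duplicate screen, followed by singleton concentration series to 50 uM max; DMSO baseline.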
# [9] = molecular target: Bile acid receptor (Homo sapiens) (UniProt Q96RI1); test: NVS_NR_hFXR_Agonist: NovaScreen (NVS) Nuclear Receptor Binding Assay for human Farnesoid X Receptor Agonism (FXR) (AID 2283347)
# Method: NVS_NR_hFXR_Agonist is a biochemical, single-readout assay that uses extracted gene-proteins in a cell-free assay. Measurements were taken 1 hour after chemical dosing in a 384-well plate.NVS_NR_hFXR_Agonist is one of one assay component(s) measured or calculated from the NVS_NR_hFXR_Agonist assay. It is designed to make measurements of fluorescent resonance energy transfer, a form of binding reporter, as detected with fluorescent resonance energy transfer signals by Time-Resolved Fluorescence Resonance Energy Transfer (TR-FRET) technology.Data from the assay component NVS_NR_hFXR_Agonist was analyzed into 1 assay endpoint. This assay endpoint, NVS_NR_hFXR_Agonist, was analyzed in the positive analysis fitting direction relative to DMSO as the negative control and baseline of activity. Using a type of binding reporter, gain-of-signal activity can be used to understand changes in the binding as they relate to the gene NR1H4. Furthermore, this assay endpoint can be referred to as a primary readout, because the performed assay has only produced 1 assay endpoint. To generalize the intended target to other relatable targets, this assay endpoint is annotated to the nuclear receptor intended target family, where the subfamily is non-steroidal.
# Binding assays used specific radioligands (tritiated, iodinated) with non-radioactive competitive displacement ligands in agonist or antagonist protocols (as indicated) and various reference compounds and inhibitors to titrate specific binding to receptors and transporters. Most enzyme assays (CYPs, kinases, phosphatases, proteases, HDACs) used recombinant protein and specific substrates (fluorescence mostly, some colorimetric and radioactive) and inhibitors, followed by a biochemical separation of substrate and product. All assays for the biochemical HTS were initially run in duplicate at a single concentration (10 uM for CYP450 assays and 25 uM for all others). […] Each assay was run with positive and negative controls, and concurrent controls on every plate. […]
# Sequence of chimpanzee Androgen Receptor (AR), AR (gene 747460) (O97775 whole entry, looked up): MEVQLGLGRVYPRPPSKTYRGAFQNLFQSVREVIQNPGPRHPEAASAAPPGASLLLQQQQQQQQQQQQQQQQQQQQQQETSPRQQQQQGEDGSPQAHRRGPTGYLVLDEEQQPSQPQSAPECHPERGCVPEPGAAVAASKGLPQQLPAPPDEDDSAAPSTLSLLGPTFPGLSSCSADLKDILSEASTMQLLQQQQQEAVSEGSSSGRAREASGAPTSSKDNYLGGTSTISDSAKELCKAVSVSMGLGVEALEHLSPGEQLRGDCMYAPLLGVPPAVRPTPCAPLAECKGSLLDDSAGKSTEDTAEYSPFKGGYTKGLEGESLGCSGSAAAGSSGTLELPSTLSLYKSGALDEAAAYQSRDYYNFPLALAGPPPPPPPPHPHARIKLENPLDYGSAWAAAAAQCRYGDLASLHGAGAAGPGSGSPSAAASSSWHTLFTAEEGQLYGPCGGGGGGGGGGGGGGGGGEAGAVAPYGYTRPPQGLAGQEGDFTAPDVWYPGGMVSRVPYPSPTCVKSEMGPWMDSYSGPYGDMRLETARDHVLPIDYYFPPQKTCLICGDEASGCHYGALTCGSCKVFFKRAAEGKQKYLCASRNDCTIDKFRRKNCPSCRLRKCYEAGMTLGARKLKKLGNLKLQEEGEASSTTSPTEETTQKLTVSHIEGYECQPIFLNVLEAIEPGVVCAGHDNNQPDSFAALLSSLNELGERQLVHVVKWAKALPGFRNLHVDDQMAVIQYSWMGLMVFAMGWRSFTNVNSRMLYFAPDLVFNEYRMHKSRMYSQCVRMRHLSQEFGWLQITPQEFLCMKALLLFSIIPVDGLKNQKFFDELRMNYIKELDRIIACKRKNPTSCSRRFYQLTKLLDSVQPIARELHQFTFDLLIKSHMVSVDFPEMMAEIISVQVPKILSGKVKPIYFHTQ
# Sequence of Bile acid receptor (Homo sapiens) (Q96RI1 whole entry, looked up): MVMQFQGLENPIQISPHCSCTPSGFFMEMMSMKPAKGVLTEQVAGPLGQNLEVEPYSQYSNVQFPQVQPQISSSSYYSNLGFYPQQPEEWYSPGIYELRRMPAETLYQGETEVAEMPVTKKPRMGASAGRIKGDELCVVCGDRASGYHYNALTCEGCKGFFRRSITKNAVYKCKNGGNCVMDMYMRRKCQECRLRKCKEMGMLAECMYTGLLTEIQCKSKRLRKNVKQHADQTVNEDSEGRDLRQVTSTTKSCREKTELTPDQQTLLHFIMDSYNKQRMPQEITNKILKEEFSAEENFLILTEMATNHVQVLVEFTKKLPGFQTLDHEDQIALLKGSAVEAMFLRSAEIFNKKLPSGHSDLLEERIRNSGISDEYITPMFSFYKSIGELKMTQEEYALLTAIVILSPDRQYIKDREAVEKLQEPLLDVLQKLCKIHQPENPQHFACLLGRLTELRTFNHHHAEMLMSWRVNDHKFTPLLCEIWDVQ
# Sequence of human Constitutive Androstane Receptor (CAR), NR1I3 (gene 9970) (Q14994 whole entry, looked up): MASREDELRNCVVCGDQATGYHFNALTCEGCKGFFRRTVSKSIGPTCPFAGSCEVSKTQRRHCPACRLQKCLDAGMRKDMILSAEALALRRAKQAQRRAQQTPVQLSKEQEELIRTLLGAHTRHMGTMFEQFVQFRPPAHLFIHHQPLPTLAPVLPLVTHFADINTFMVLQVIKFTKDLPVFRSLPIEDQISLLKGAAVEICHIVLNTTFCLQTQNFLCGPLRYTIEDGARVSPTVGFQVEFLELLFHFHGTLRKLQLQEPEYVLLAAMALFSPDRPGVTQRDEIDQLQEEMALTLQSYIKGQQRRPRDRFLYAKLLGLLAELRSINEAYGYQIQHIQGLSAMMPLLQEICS
# Sequence of Estrogen receptor (Homo sapiens) (P03372 whole entry, looked up, the tested form may be a part): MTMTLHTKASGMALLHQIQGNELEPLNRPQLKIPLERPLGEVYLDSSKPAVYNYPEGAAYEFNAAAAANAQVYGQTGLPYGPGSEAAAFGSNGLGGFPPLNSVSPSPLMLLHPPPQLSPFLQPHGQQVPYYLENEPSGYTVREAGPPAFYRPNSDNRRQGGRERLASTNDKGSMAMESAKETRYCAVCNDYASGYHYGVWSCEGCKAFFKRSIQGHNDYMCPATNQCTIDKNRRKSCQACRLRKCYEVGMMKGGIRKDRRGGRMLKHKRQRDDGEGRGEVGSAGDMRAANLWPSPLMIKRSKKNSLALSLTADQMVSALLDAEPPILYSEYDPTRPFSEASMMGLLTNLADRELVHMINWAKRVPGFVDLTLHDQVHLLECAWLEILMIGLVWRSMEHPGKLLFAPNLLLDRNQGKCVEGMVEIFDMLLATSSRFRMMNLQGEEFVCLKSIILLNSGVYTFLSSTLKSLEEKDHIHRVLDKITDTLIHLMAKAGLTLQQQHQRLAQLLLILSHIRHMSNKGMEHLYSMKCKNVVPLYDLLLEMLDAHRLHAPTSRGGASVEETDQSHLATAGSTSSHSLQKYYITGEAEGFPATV
# Sequence of bovine Estrogen Receptor (ER), ESR1 (gene 407238) (P49884 whole entry, looked up): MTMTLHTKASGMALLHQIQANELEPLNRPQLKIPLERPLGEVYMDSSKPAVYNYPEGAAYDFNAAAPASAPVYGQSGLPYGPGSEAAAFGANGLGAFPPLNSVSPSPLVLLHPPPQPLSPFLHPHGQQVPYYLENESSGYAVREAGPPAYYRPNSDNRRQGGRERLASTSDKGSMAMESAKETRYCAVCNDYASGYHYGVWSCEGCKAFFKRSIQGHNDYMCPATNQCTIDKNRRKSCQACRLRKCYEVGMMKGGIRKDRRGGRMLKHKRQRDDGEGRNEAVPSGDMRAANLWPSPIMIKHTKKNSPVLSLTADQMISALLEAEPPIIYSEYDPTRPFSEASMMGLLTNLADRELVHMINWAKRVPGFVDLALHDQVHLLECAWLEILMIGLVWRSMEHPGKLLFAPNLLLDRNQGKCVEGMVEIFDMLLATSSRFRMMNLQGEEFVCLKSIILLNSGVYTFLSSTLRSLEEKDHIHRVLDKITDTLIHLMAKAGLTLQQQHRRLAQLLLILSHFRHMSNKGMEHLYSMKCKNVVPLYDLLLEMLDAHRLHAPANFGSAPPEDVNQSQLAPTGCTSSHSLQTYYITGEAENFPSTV
smiles,measurement,setting,value
CCOP(=S)(OCC)SCCSCC,AC50,NCBI gene 100848466,25 µM (active)
same,outcome,[1],inactive
CCCSP(=O)(OCC)Oc1ccc(Br)cc1Cl (configuration not stated),AC50,NCBI gene 100848466,20.1 µM (active)
same,AC50,[1],16 µM (active)
CCCOCC(=Nc1ccc(Cl)cc1C(F)(F)F)n1ccnc1,outcome,NCBI gene 100848466,inactive
same,AC50,[1],5.88 µM (active)
same,AC50,[2],5.96 µM (active)
C#CC(C)(C)NC(=O)c1cc(Cl)cc(Cl)c1,outcome,NCBI gene 100848466,inactive
same,outcome,[1],inactive
CC[C@H](C)[C@H]1O[C@]2(C=C[C@@H]1C)C[C@@H]1C[C@@H](C/C=C(\C)[C@@H](O[C@H]3C[C@H](OC)[C@@H](O[C@H]4C[C@H](OC)[C@@H](NC)[C@H](C)O4)[C@H](C)O3)[C@@H](C)/C=C/C=C3\CO[C@@H]4[C@H](O)C(C)=C[C@@H](C(=O)O1)[C@]34O)O2,AC50,[3],26.4 µM (active)
same,AC50,[1],31 µM (active)
same,outcome,[4],inactive
same,AC50,[2],6.02 µM (active)
same,outcome,[5],inactive
CC(C1CC1)C(O)(Cn1cncn1)c1ccc(Cl)cc1 (configuration not stated),outcome,NCBI gene 100848466,inactive
same,AC50,[2],24.9 µM (active)
CNC(=O)ON=C(SC)C(=O)N(C)C,outcome,NCBI gene 100848466,inactive
same,outcome,[1],inactive
same,outcome,[4],inactive
same,outcome,[6],inactive
same,outcome,[5],inactive
C=C(C)[C@H]1Cc2c(ccc3c2O[C@@H]2COc4cc(OC)c(OC)cc4[C@@H]2C3=O)O1,outcome,NCBI gene 100848466,inactive
same,outcome,[1],inactive
same,outcome,[7],inactive
CCOP(=S)(OCC)Oc1cc(C)nc(C(C)C)n1,outcome,NCBI gene 100848466,inactive
same,outcome,[1],inactive
C#CCC1=C(C)C(OC(=O)C2C(C=C(C)C)C2(C)C)CC1=O (configuration not stated),outcome,NCBI gene 100848466,inactive
same,outcome,[1],inactive
same,outcome,[2],inactive
COc1ccc(C(=CC(=O)N2CCOCC2)c2ccc(Cl)cc2)cc1OC,outcome,[3],inactive
same,outcome,[1],inactive
same,AC50,[2],17.3 µM (active)
same,outcome,[7],inactive
CNc1cnn(-c2cccc(C(F)(F)F)c2)c(=O)c1Cl,outcome,NCBI gene 100848466,inactive
same,outcome,[1],inactive
same,outcome,[7],inactive
CCOP(=S)(OCC)Oc1ccc2c(C)c(Cl)c(=O)oc2c1,AC50,NCBI gene 100848466,1.01 µM (active)
CCC(CC)Nc1c([N+](=O)[O-])cc(C)c(C)c1[N+](=O)[O-],AC50,NCBI gene 100848466,40.1 µM (active)
same,outcome,[1],inactive
CC(C)[C@H](C(=O)O[C@H](C#N)c1cccc(Oc2ccccc2)c1)c1ccc(Cl)cc1,outcome,NCBI gene 100848466,inactive
CCOP(=O)(OCC)Oc1cc(C)nc(C(C)C)n1,outcome,NCBI gene 100848466,inactive
same,outcome,[7],inactive
C[Si](Cn1cncn1)(c1ccc(F)cc1)c1ccc(F)cc1,AC50,NCBI gene 100848466,25 µM (active)
same,AC50,[2],9.47 µM (active)
CCOP(=S)(OCC)Oc1ccc([N+](=O)[O-])cc1,AC50,NCBI gene 100848466,2.23 µM (active)
same,outcome,[1],inactive
CC(C)N(C(=O)SCC(Cl)=C(Cl)Cl)C(C)C,AC50,NCBI gene 100848466,36.8 µM (active)
same,outcome,[1],inactive
FC(F)C(F)(F)OCC(Cn1cncn1)c1ccc(Cl)cc1Cl (configuration not stated),AC50,[3],10.1 µM (active)
same,AC50,NCBI gene 100848466,25 µM (active)
same,AC50,[2],5.47 µM (active)
CCCSP(=O)(OCC)SCCC,outcome,NCBI gene 100848466,inactive
same,outcome,[1],inactive
same,outcome,[7],inactive
CCc1cccc(C)c1N(C(=O)CCl)C(C)COC (configuration not stated),outcome,[8],inactive
same,outcome,NCBI gene 100848466,inactive
same,AC50,[1],12.9 µM (active)
CCOC(=O)CC(SP(=O)(OC)OC)C(=O)OCC (configuration not stated),outcome,NCBI gene 100848466,inactive
same,outcome,[1],inactive
CCCCOC(=O)[C@@H](C)Oc1ccc(Oc2ccc(C#N)cc2F)cc1,outcome,[5],inactive
CSC1=N[C@@](C)(c2ccccc2)C(=O)N1Nc1ccccc1,AC50,[1],3.63 µM (active)
CCC(=O)Nc1ccc(Cl)c(Cl)c1,outcome,[1],inactive
same,AC50,[2],12.4 µM (active)
CSc1nnc(C(C)(C)C)c(=O)n1N,outcome,[1],inactive
same,outcome,[7],inactive
CC1(C(=O)Nc2ccc(O)c(Cl)c2Cl)CCCCC1,outcome,[1],inactive
same,outcome,[7],inactive
Cc1cc(C2CC2)nc(Nc2ccccc2)n1,AC50,[1],25 µM (active)
same,outcome,[5],inactive
CN(C)[C@@H]1C(=O)C(C(N)=O)=C(O)[C@@]2(O)C(=O)C3=C(O)c4c(O)cccc4[C@@](C)(O)[C@H]3[C@H](O)[C@@H]12,AC50,[2],11.3 µM (active)
CSc1nc(NC(C)C)nc(NC(C)C)n1,outcome,[5],inactive
CCc1cccc(CC)c1N(COC)C(=O)CCl,AC50,[1],9.33 µM (active)
same,AC50,[2],34.6 µM (active)
same,outcome,[5],inactive
CCCCOC(=O)c1ccccc1C(=O)O,outcome,[9],inactive
same,outcome,[7],inactive
CC(COc1ccc(Oc2ccccc2)cc1)Oc1ccccn1 (configuration not stated),outcome,[1],inactive
same,AC50,[7],6.89 µM (active)
CNC(=O)Oc1cccc2c1OC(C)(C)O2,outcome,[1],inactive
same,outcome,[5],inactive
CCOP(=O)(NC(C)C)Oc1ccc(SC)c(C)c1 (configuration not stated),AC50,[1],16.8 µM (active)
same,AC50,[2],25 µM (active)
Cc1ccn2nc(S(=O)(=O)Nc3c(F)cccc3F)nc2n1,outcome,[7],inactive
COP(=O)(OC)OC(Br)C(Cl)(Cl)Br (configuration not stated),outcome,[5],inactive
COc1cccc(C(=O)NN(C(=O)c2cc(C)cc(C)c2)C(C)(C)C)c1C,outcome,[1],inactive
N#CSCSC#N,outcome,[1],inactive
same,outcome,[9],inactive
